From PubChem BioAssay
NIH3T3 tox = NIH 3T3 cell cytotoxicity. NIH 3T3 viability, CellTiter-Glo ATP luminescence, 48-72 h. Potency, µM (titrated, usually from 96.7 µM), actives largely listed as inhibitors. 4.3% of 94,000 active. AID 1345082; further: nearly all actives have a fitted effect of over 55% in size
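Mouse fibroblast NIH 3T3 cells, 400 per well, received compound via pintool and were incubated for 48 or 72 hr prior to CellTiter-Glo ATP luminescence measurement.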
HEK293 viab = cell viability loss counter-screen. Potency, µM (series often up to 57.1 µM), usual class: cytotoxic. HEK-293-SNCA-luc viability, GF-AFC fluorescence, 24 h. 0.12% of 150,000 active; further: nearly all actives have a fitted effect of over 30% in size
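Cytotoxicity counterscreen: after 24 h compound treatment of genome-edited SNCA-luciferase HEK-293 cells, live-cell protease substrate GF-AFC read by fluorescence after 30 min; activity scaled between DMSO (0%) and medium-only (-100%), curves Hill-fitted.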
HEK cytotox = kills HEK 293 cells; Potency, µM (series often up to 115 µM), usual class: inhibitors; HEK 293 viability, ATP luminescence (CellTiter-Glo), 48-72 h; 6.6% of 94,000 active; further: nearly all actives have a fitted effect of over 60% in size
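250 HEK 293 cells/well; compound by pintool; incubated 48 or 72 hr at 37 degree Celsius; CellTiter-Glo added, 10 min RT, luminescence imaged.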
FLuc inh = inhibitors of firefly (Photinus pyralis) luciferase | P08659 | purified P. pyralis luciferase, luminescence, biochemical | Potency, µM (top dose mostly 115 µM), most hits filed as inhibitors | 2.5% of 76,000 active | AID 1347043; further: nearly all actives have a fitted effect of over 65% in size
Target sequence (P08659 whole entry, looked up): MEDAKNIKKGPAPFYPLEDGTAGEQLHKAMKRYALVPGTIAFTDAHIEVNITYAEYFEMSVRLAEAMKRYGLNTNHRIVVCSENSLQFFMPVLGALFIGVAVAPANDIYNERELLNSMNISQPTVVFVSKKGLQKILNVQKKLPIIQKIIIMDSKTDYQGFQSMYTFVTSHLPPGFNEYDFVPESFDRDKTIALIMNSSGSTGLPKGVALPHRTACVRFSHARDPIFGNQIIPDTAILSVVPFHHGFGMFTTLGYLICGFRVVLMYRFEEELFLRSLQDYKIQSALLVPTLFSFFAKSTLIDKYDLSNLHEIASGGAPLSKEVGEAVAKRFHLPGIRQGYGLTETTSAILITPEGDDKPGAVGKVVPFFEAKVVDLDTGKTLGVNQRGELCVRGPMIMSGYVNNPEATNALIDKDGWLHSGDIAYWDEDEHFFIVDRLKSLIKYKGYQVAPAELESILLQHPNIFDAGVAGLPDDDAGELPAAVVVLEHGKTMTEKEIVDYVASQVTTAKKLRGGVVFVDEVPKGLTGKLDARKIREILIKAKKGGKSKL
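Purified 10nM P. pyralis luciferase with 10uM D-luciferin and 10uM ATP in 50mM Tris acetate pH 7.5, 10mM Mg acetate, 0.01% Tween-20, 0.05% BSA. qHTS titration; luminescence read by CCD imager.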
hNpr1 antagonist = blocks ANP-stimulated signaling of human Npr1 receptor. HEK293 hNpr1 GloSensor cGMP, ANP-stimulated luminescence. Potency, µM (titrated, usually from 46.3 µM), actives largely listed as inhibitors. P16066. AID 1347048. 1.6% of 76,000 active; calls by dose curve; further: nearly all actives have a fitted effect of over 60% in size
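Compound pre-incubated 30 min at room temperature on GloSensor-loaded HEK293 cells stably carrying hNpr1 and the pGS-40F cGMP biosensor. Stimulation uses hNppA at 0.1 nM final; luminescence is taken at baseline and 20 min post-agonist.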
SNCA expr inh = inhibitors of alpha-synuclein (SNCA) gene expression; HEK-293 SNCA-luciferase knock-in, luminescence, 24 h; Potency, µM (top dose mostly 57.2 µM), most hits filed as inhibitors; 0.17% of 140,000 active; AID 1671194; further: nearly all actives have a fitted effect of over 45% in size
NPR1 antag cnf = confirmation of human Npr1 natriuretic peptide receptor antagonists; shares compounds with hNpr1 antagonist; HEK293 hNpr1 cGMP GloSensor luminescence, ANP-stimulated; Potency, µM (highest dose often 57.6 µM), most hits filed as inhibitors; 76% of 1,400 active; calls by dose curve; further: nearly all actives have a fitted effect of over 70% in size
NPR2 antag = selectivity test of Npr1 antagonists against human Npr2; HEK293 hNpr2 GloSensor cGMP luminescence, CNP-stimulated; 67% of 1,400 active; shares compounds with hNpr1 antagonist; AID 1347046; Potency, µM (titrated, usually from 57.6 µM), actives largely listed as inhibitors; calls by dose curve; further: nearly all actives have a fitted effect of over 70% in size
FLuc inh counter = counter-screen for Npr1 antagonists: firefly luciferase inhibitors; shares compounds with hNpr1 antagonist; purified FLuc enzyme, luminescence, Km substrate; Potency, µM (highest dose often 57.6 µM), usual class: inhibitors; 0.7% of 1,400 active
GloSensor cGMP = reduces cGMP signal in GloSensor control cells | shares compounds with hNpr1 antagonist | 69% of 1,400 active | HEK293 GloSensor cGMP, SNP-stimulated, luminescence | Potency, µM (series often up to 57.6 µM), actives largely listed as inhibitors | AID 1347051; calls by dose curve; further: nearly all actives have a fitted effect of over 70% in size
Numbers stand for hits; [ ] = another dose, or the depositor's remark. This is a sample that favours compounds with a hit; in the whole collection about 7.2% have one here. Unless noted, the call rests on the fitted dose curve; in most records, active means well fitted curve in the direction sought with a large enough effect; inconclusive means small, poorly fitted or top-dose-only effect, or another doubt; inactive means no such curve, though single readings can be large; an effect the other way counts as inactive or inconclusive.

Results for COCCNc1cc(-c2noc([C@@H]3CCCN3C3CCN(C(C)=O)CC3)n2)ccn1 ?
NIH3T3 tox: inactive; HEK293 viab: inactive; HEK cytotox: inactive; FLuc inh: inactive; hNpr1 antagonist: inactive; SNCA expr inh: inactive

How did C[S+](=O)([O-])Nc1cccc(-c2nc(N3CCOCC3)cc3c2CN(CC2CC2)C3=O)c1 do in these assays?
NIH3T3 tox: inconclusive; HEK293 viab: inactive; HEK cytotox: inactive; FLuc inh: inactive; hNpr1 antagonist: inactive; SNCA expr inh: inactive

How did Cc1nn2c(c1-c1ccccc1-c1ccccc1)N(Cc1cccc(O)c1)CCC2 do in these assays?
NIH3T3 tox: inconclusive; HEK293 viab: inconclusive; HEK cytotox: inconclusive; FLuc inh: inactive; hNpr1 antagonist: 2.24µM; SNCA expr inh: inconclusive; NPR1 antag cnf: 3.14µM; NPR2 antag: 4.98µM; FLuc inh counter: inactive; GloSensor cGMP: 3.53µM

What do the screens show for `Cc1noc(-c2cn(C3CCN(C(=O)c4ccc(C)s4)CC3)nn2)n1`?
NIH3T3 tox: inactive; HEK293 viab: inactive; HEK cytotox: inactive; FLuc inh: inactive; hNpr1 antagonist: inactive; SNCA expr inh: inactive

How did COCc1cc(N2CCc3onc(-c4cccc5ccccc45)c3C2)ncn1 do in these assays?
NIH3T3 tox: inconclusive; HEK293 viab: inactive; HEK cytotox: 35µM; FLuc inh: inactive; hNpr1 antagonist: 13µM; SNCA expr inh: inconclusive; NPR1 antag cnf: 22µM; NPR2 antag: inconclusive; FLuc inh counter: inactive; GloSensor cGMP: 24µM

How did COc1ccc(CCCN2C(=O)O[C@@H]3CN(c4cc(OC)ncn4)C[C@@H]32)cc1 do in these assays?
NIH3T3 tox: inconclusive; HEK293 viab: inactive; HEK cytotox: inconclusive; FLuc inh: inactive; hNpr1 antagonist: 13µM; SNCA expr inh: inconclusive; NPR1 antag cnf: 24µM; NPR2 antag: 22µM; FLuc inh counter: inactive; GloSensor cGMP: 22µM

What do the screens show for `CC1=C(C(=O)OC(C)C)C(c2ccc(Cl)cc2)N2C(CC(=O)N3CCCC3)=CSC2=N1` (configuration not stated)?
NIH3T3 tox: inconclusive; HEK293 viab: inactive; HEK cytotox: inconclusive; FLuc inh: inactive; hNpr1 antagonist: inconclusive; SNCA expr inh: inactive; NPR1 antag cnf: inactive; NPR2 antag: inconclusive; FLuc inh counter: inactive; GloSensor cGMP: inactive

Results for CCOC(=O)C1CCN(C(=O)CC(c2ccc3c(c2)OCO3)c2c[nH]c3ccccc23)CC1 (configuration not stated) ?
NIH3T3 tox: inconclusive; HEK293 viab: inconclusive; HEK cytotox: inconclusive; FLuc inh: inactive; hNpr1 antagonist: inactive; SNCA expr inh: inactive

Results for COc1cccc(-c2noc(CC3CCN(C(=O)c4ccc(OC)c(OC)c4)CC3)n2)c1 ?
NIH3T3 tox: inconclusive; HEK293 viab: inactive; HEK cytotox: inconclusive; FLuc inh: inactive; hNpr1 antagonist: 11.2µM; SNCA expr inh: inconclusive; NPR1 antag cnf: 9.68µM; NPR2 antag: 12.2µM; FLuc inh counter: inactive; GloSensor cGMP: 10.9µM

How did COc1ccc(NC(=O)N2CCCC(c3noc(COc4ccccc4)n3)C2)c(C)c1 (configuration not stated) do in these assays?
NIH3T3 tox: inactive; HEK293 viab: inactive; HEK cytotox: inconclusive; FLuc inh: inactive; hNpr1 antagonist: inconclusive; SNCA expr inh: inactive; NPR1 antag cnf: 24µM; NPR2 antag: inconclusive; FLuc inh counter: inactive; GloSensor cGMP: 22µM

What do the screens show for `O=C1CCN(S(=O)(=O)c2ccccc2)CCCC(C(=O)NCCc2ccccc2)CCN1` (configuration not stated)?
NIH3T3 tox: inactive; HEK293 viab: inactive; HEK cytotox: inactive; FLuc inh: inactive; hNpr1 antagonist: inactive; SNCA expr inh: inactive

How did COC1C(=O)N(c2cccc(F)c2)C12CCN(S(=O)(=O)c1ccc(C#N)cc1)CC2 (configuration not stated) do in these assays?
NIH3T3 tox: inactive; HEK293 viab: inactive; HEK cytotox: inactive; FLuc inh: inactive; hNpr1 antagonist: inactive; SNCA expr inh: inactive
